# Measurements reported in PubChem BioAssay AID1224858 (National Center for Advancing Translational Sciences (NCATS), 2016).
# Records with an inconclusive call do not appear. Activity calls are given as the source filed them. The call rests on the fitted dose curve; in most records, active means well fitted inhibition curve with a large enough effect; inconclusive means small, poorly fitted or top-dose-only effect; inactive means no such curve, though single readings can be large or run the other way.
# Assay: Confirmation assay for measurement of the activity of small molecule inhibitors on Zika virus induced Caspase-3 activity in human astrocytes
# Conditions: ZIKV-induced caspase-3/7 luminescence, 6 h; series mostly up to 46.1 µM; activity, negative = inhibition: at the top concentration
# Outline: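 Human astrocytes were pretreated 1 h with compound, then infected with ZIKV (2 FFU/cell) for 6 h at 37 C. Caspase-3/7 activity by Caspase-Glo luminescence; percent inhibition versus uninfected and infected wells.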
SMILES,Potency,"activity, negative = inhibition"
COCCn1c2c([n+](Cc3cnccn3)c1C)C(=O)c1ccccc1C2=O,5.48 µM (active),–
O=C(Nc1ccc(OC(F)(F)F)cc1)c1sccc1NCc1ccnc2ccccc12,7.74 µM (active),–
Cc1c(C(=O)O)c(O)cc2c1C(=O)c1c(O)c([C@@H]3O[C@H](CO)[C@@H](O)[C@H](O)[C@H]3O)c(O)c(O)c1C2=O,–,-21.7% (inactive)
O=C(Nc1ccc(C(=O)O)c(O)c1)c1ccccc1,4.89 µM (active),–
CC1=C(CO)C(=O)O[C@@H]([C@@H](C)[C@H]2CC[C@H]3[C@@H]4C[C@H]5O[C@]56[C@@H](O)C=CC(=O)[C@]6(C)[C@@H]4CC[C@]23C)C1,–,-6.03% (inactive)
Nc1ccc2c(c1)CN1C(=O)c3ccccc3C1=N2,2.13 µM (active),–
NC1CCC(Nc2nc(Nc3ccc(C(=O)N4CCCCC4)cc3)c3ncn(-c4cccc(F)c4)c3n2)CC1 (configuration not stated),–,55.7% (inactive)
CC(=C(CCOC(=O)C(C)C)SSC(CCOC(=O)C(C)C)=C(C)N(C=O)Cc1cnc(C)nc1N)N(C=O)Cc1cnc(C)nc1N,–,-20.1% (inactive)
Cc1ccc2c(n1)Oc1ccc(C(C)C(=O)OCC(=O)N(C)C)cc1C2 (configuration not stated),19.5 µM (active),–
CC(=NNC(=S)N1CCC1)c1ccccn1,–,48.5% (inactive)
O=S(=O)(O)CCSSCCS(=O)(=O)O,–,2.17% (inactive)
COc1ccc(NC(=O)/C=C/c2ccc(Cl)cc2)cc1,3.88 µM (active),–
CCOCCOC(=O)/C=C/c1ccc(OC)cc1,–,-28.8% (inactive)
Nc1ccc(-c2ccc3ccccc3n2)cc1,4.35 µM (active),–
CC(O)=C(C#N)C(=O)Nc1ccc(C(F)(F)F)cc1,1.09 µM (active),–
Nc1ncnc2c1ncn2[C@@H]1O[C@@H](CO)[C@H](O)[C@H]1O,–,-6.91% [at 23.8 µM] (inactive)

SMILES,Potency,"activity, negative = inhibition"
Clc1ccccc1-c1nc(-c2ccncc2)no1,6.15 µM (active),–
COc1cc(NC(C)CCCN)c2ncccc2c1 (configuration not stated),–,3.92% (inactive)
Cc1[nH]c(C=C2C(=O)Nc3ccccc32)c(C)c1CCC(=O)O,–,-2.09% (inactive)
O=C(O)[C@@H](c1ccc(OCc2ccc3ccccc3n2)cc1)C1CCCC1,8.69 µM (active),–
CC(=O)Oc1ccccc1C(=O)Nc1ncc([N+](=O)[O-])s1,1.58 µM (active),–
O=c1c2ccccc2nc2n1CCc1c-2[nH]c2ccccc12,4.89 µM (active),–
Cc1ccc(O)c(-n2nc3ccccc3n2)c1,7.74 µM (active),–
Cc1c(N)c(=O)n(-c2ccccc2)n1C,–,7.53% (inactive)
Cc1ccc(O)c(N=Nc2ccccc2)n1,1.73 µM (active),–
CNC1[C@H](O)C(O[C@@H]2C(O)C(O[C@H]3O[C@H]([C@@H](C)NC)CC[C@H]3N)[C@@H](N)C[C@H]2N)OC[C@]1(C)O (some centres not stated),–,27.9% (inactive)
NC(N)=NN=C(/C=C/c1ccc([N+](=O)[O-])o1)/C=C/c1ccc([N+](=O)[O-])o1,–,-25.3% (inactive)
COc1cccc(-c2cc(=O)c3ccccc3o2)c1N,6.9 µM (active),–
c1ccc(CCNc2nc(-c3ccccc3)cs2)cc1,10.9 µM (active),–
CC(=O)Oc1cccc2c1C(=O)c1c(OC(C)=O)cc(C(=O)O)cc1C2=O,15.5 µM (active),–
O=C(/C=C/c1ccccc1)NCCO,–,-18.6% (inactive)
CC(C)c1ccc2oc3nc(N)c(C(=O)O)cc3c(=O)c2c1,1.95 µM (active),–
